Records with an inconclusive call do not appear. The source made the active and inactive calls. The call rests on the fitted dose curve; in most records, active means well fitted curve in the direction sought with a large enough effect; inconclusive means small, poorly fitted or top-dose-only effect, or another doubt; inactive means no such curve, though single readings can be large; an effect the other way counts as inactive or inconclusive. Peptide text beside a SMILES is read from it. * marks the point of attachment. Hexanoyl = CCCCCC(=O)*
How the values were obtained:
[1] = molecular target: Cellular tumor antigen p53 (Homo sapiens) (UniProt P04637); experiment: Primary qHTS for small molecule compounds that upregulate eGFP-tagged delta133p53alpha (in N-terminal) cells. (AID 2060322); settings: NCI-H358 eGFP-delta133p53alpha fluorescence, 24 h; activation: hits give high values;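 further: cells pre-induced with doxycycline then dosed without doxycycline; series mostly up to about 56 µM; 0% = DMSO vehicle and 100% = reference activator; nearly all actives have a fitted effect of over 75% in size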
How it was run: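 NCI-H358 cells pre-induced 24 h with 10 ng/ml doxycycline for eGFP-delta133p53alpha, plated dox-free and exposed 24 h at 37C to titrated compounds. Fixed, Hoechst-stained; gated GFP peak intensity by laser scanning cytometry, normalized to DMSO (0%) and 57.5 uM 5-azacytidine (100%).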

[2] = molecular target: Aldehyde dehydrogenase, mitochondrial (Homo sapiens) (UniProt P05091); experiment: qHTS for Inhibitors of the Aldehyde Dehydrogenase Family (ALDH2) Primary screen (AID 2061308);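 further: plate controls were vehicle for no effect and reference inhibitor for full effect; nearly all actives have a fitted effect of over 55% in size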
[3] = molecular target: Retinaldehyde dehydrogenase 3 (Homo sapiens) (UniProt P47895); experiment: qHTS for Inhibitors of the Aldehyde Dehydrogenase Family (ALDH1A3) Primary screen (AID 2061315);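 further: plate controls were DMSO vehicle for no effect and reference inhibitor for full effect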

Chain of Cellular tumor antigen p53 (Homo sapiens) (P04637 whole entry, looked up): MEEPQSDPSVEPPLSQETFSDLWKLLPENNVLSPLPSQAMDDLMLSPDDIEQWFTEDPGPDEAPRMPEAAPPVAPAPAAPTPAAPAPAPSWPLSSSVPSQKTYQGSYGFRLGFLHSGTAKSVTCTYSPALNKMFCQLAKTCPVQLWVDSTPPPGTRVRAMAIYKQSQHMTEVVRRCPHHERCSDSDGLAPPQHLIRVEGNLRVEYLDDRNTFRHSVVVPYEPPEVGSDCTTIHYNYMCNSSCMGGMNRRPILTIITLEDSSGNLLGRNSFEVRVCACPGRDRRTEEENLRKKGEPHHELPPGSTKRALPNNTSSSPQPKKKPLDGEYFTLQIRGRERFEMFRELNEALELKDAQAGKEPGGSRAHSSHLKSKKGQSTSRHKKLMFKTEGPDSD

CC(=O)O[C@@H]1[C@@H](OC(=O)/C=C/c2ccccc2)[C@H](C)O[C@@H](O[C@H]2[C@@H]3C=CO[C@@H](O[C@@H]4O[C@H](CO)[C@@H](O)[C@H](O)[C@H]4O)[C@@H]3[C@@]3(CO)O[C@@H]23)[C@@H]1OC(C)=O
inactive: activation [1] -3.82% | Potency [2] | Potency [3]

CC1=C(C)C(=O)OC(C(C)C2CCC3C4C5OC5C5(O)CC(OC6OC(CO)C(OC7OC(C)C(O)C(O)C7O)C(O)C6O)CC(O)C5(C)C4CCC23C)C1 (stereo not drawn)
inactive: activation [1] 3.57% | Potency [2] | Potency [3]

CCCCCC(=O)N1CCC[C@H]1C(=O)N[C@@H](Cc1ccc(O)cc1)C(=O)OC (Hexanoyl-Pro-Tyr-OMe)
inactive: activation [1] -3.57% | Potency [2] | Potency [3]

C=C1CCC2C(C)(C(=O)OC)CCCC2(C)C1CCC(C)CC(=O)O (stereo not drawn)
inactive: activation [1] -13% | Potency [2] | Potency [3]

CC(C)(OC1OC(CO)C(O)C(O)C1O)C1CCC(O)(CO)C2CC(=O)C(C)(O)C2C1 (stereo not drawn)
inactive: activation [1] 22.9% | Potency [2] | Potency [3]

CC(=O)OC[C@@]12[C@H](O)C[C@@H](C)[C@]3(C[C@@H](c4ccoc4)OC3=O)[C@H]1C[C@H](O)C[C@]21CO1
inactive: activation [1] 27.5% | Potency [2] | Potency [3]

COc1cccc(NC[C@@H](O)Cn2c3ccc(Br)cc3c3cc(Br)ccc32)c1
inactive: activation [1] 29.6% | Potency [2] | Potency [3]

C=C1CCC2C(C)(C)CC(O)CC2(C)C1CCC(C)CC(=O)O (stereo not drawn)
inactive: activation [1] 2.68% | Potency [2] | Potency [3]

Cc1ccc(C(=O)N2CCN(c3ccc([N+](=O)[O-])cc3)CC2)cc1Cl
inactive: activation [1] 1.91% | Potency [2] | Potency [3]

COc1cc(C(O)C(CO)Oc2ccc(CCCO[C@@H]3O[C@@H](C)[C@H](O)[C@@H](O)[C@H]3O)cc2OC)ccc1O (stereo partly drawn)
inactive: activation [1] -13.4% | Potency [2] | Potency [3]

C=CC(C)(O)CC[C@H]1C(=C)CCC2[C@](C)(C(=O)O)CCC[C@@]21C (stereo partly drawn)
inactive: activation [1] 24.1% | Potency [2] | Potency [3]

COc1ccc(C2=CC(=O)OC2Cc2ccc(O)cc2)c(O)c1 (stereo not drawn)
inactive: activation [1] -20.6% | Potency [2] | Potency [3]

O=C1C=CC(O)(/C=C/C(=O)OC[C@H]2O[C@@H](Oc3ccc(O)cc3)[C@H](O)[C@@H](O)[C@@H]2O)C=C1
inactive: activation [1] 6.25% | Potency [2] | Potency [3]

C=C1C(=O)OC2CC(COC(=O)C(C)C)=C(C(C)CCCOC(C)=O)[C@@H](OC(C)=O)C12 (stereo partly drawn)
inactive: activation [1] 6.87% | Potency [2] | Potency [3]

COc1ccc(C2(CNC(=O)[C@](C)(Cc3c[nH]c4ccccc34)NC(=O)Nc3ccc([N+](=O)[O-])cc3)CCCCC2)nc1
inactive: activation [1] 12.9% | Potency [2] | Potency [3]

CCC(C)C(=O)O[C@@H]1[C@@H](O)[C@@H](O[C@H]2O[C@H](CO)[C@@H](O)[C@H](O)[C@H]2O)O[C@H](CO)[C@H]1O (stereo partly drawn)
inactive: activation [1] -2.29% | Potency [2] | Potency [3]

From PubChem BioAssay (NCATS)
